40 compounds from PubChem BioAssay (NCI) can be followed below.

Molecules are shown by their SMILES. This is part of a sample that, as a whole, favours compounds with a hit. Of some 79,000 tested, about 15% had one in any assay. A number with no mark means an inactive call. Cut-off read from the data, not from the text of the source: active = growth inhibition above about 70%; inactive = the rest.

A short description of this experiment: NCI Yeast Anticancer Drug Screen. Data for the mlh1 rad18 strain (AID 175). The conditions noted are these: S. cerevisiae mlh1 rad18 strain growth inhibition; at 50.0 µM; hits give high values. The protocol:
Growth inhibition of yeast strains with defined genetic alterations is measured as a screen for potential anti-cancer activity. Selected strains with alterations in DNA damage repair or cell cycle control were exposed to compounds and growth inhibition was measured relative to vehicle treated controls. The strain used in this assay is mlh1 rad18
With `CC(=O)NNc1nc(C)c(C(=O)/C=C/c2ccc(/C=C/C(=O)c3sc(NNC(C)=O)nc3C)cc2)s1`, the growth inhibition was -35.1%.

In the case of `O=C(Nc1ccccc1)Sc1ccc(Cl)cc1`, the growth inhibition is 2.85%.

As to `CCCC(CCC)C(=O)O`, the growth inhibition is -1.05%.

Turning to `Nc1ccc(Sc2nnc(N)s2)cc1`, the growth inhibition is -47.5%.

On to `CC(=O)Oc1cc(I)cc(C(=O)O)c1`, for which the growth inhibition was -10.4%.

For the compound `O/N=C(\C(=N/O)Nc1ccc(-c2ccc(NC(=N/O)/C(=N\O)c3ccccc3)cc2)cc1)c1ccccc1`, the growth inhibition is 1.1%.

`O=C(O)CNC(=O)NNc1ccccc1`: the growth inhibition is -12.7%.

For `O=C(O)CCCCCC1=CCCCC1`, the growth inhibition was 23.5%.

As to `C=CNc1cccc2ccccc12`, the growth inhibition was 14.7%.

On to `CC(=O)OC1CN(c2ccc(Br)cc2)CC(OC(C)=O)CN(c2ccc(Br)cc2)C1` (stereo not given), for which the growth inhibition is -13.3%.

With `COc1ccc(/C=C/C(C)=O)c(OC)c1`, the growth inhibition is -4.95%.

As for `N#C/C(=C\c1cc(Br)c(O)c(Br)c1)c1ccccn1`, the growth inhibition is 52.6%.

`CCOC(=O)C/C(C)=N/NS(=O)(=O)c1ccc(NC(C)=O)cc1`: the growth inhibition is -24.8%.

As for `O=Cc1c2c(cc3c1CC1(C3)Cc3cc4c(c(C=O)c3C1)CCC4)CCC2`, the growth inhibition is 1.35%.

In the case of `CC(=O)OCCn1c(Cc2ccc(Cl)cc2)nn(C(C)=O)c1=O`, the growth inhibition is 15.3%.

For `O=C(O)CC(Cc1ccc2c(c1)OCO2)C(=O)O` (stereo not given), the growth inhibition is 2.55%.

In the case of `C(CCN1CCOCC1)CN1CCOCC1`, the growth inhibition was 1.15%.

With `NC(CCCCC1CCCCC1)C(=O)O` (stereo not given), the growth inhibition was -2.95%.

Regarding `C=CC1(c2ccc3ccccc3c2)OCC(CC)(CC)CO1`, the growth inhibition was 21.5%.

Turning to `CCc1ccc(NC(=O)c2cc(OC)c(OC)c(OC)c2)cc1`, the growth inhibition was 29.2%.

Regarding `CCN(CC)C(=O)CCC1CCCCC1`, the growth inhibition is -23.5%.

As to `COc1cc(C(C)C)c(Oc2c(C)c(OC)cc(C(C)C)c2O)cc1C` (tested in a mixture with another compound), the growth inhibition is 7.4%.

On to `CC(=O)NS(=O)(=O)c1ccc(NC(=O)COC(=O)c2cccc3c(=O)c4ccccc4[nH]c23)cc1`, for which the growth inhibition is -23.6%.

With `O=C(C[n+]1ccccc1Cl)c1ccc(I)cc1`, the growth inhibition is 56.8%.

With `O=C(O)c1cnccn1`, the growth inhibition is 17.9%.

`CCCCCCCCCCCCC(O)C(=O)O` (stereo not given): the growth inhibition is -39.7%.

Take `Clc1ccc(CSc2cnnc3c(Br)cccc23)c(Cl)c1`: the growth inhibition was 0.85%.

For `O=S(CCO)c1ccc(Cl)cc1` (stereo not given), the growth inhibition was -23.9%.

Turning to `O=C(Nc1c(Cl)cccc1Cl)OCc1ccco1`, the growth inhibition was 19.6%.

In the case of `COc1cc(/C=C/c2ccnnc2)cc(OC)c1OC`, the growth inhibition is -34.6%.

As for `CC(C)(C)OC(=O)CN1C(=O)CCC1=O`, the growth inhibition was -5.15%.

In the case of `O=C(O)c1c(Cl)c(Cl)c(Cl)c(C(=O)O)c1Cl`, the growth inhibition is 19.2%.

On to `O=[N+]([O-])c1cc(F)ccc1-c1ccc(F)cc1`, for which the growth inhibition is 20.4%.

Turning to `Cc1ccc(NC(=O)C2CCN(C)CC2)cc1`, the growth inhibition is 7.85%.

Take `O=[N+]([O-])c1cccc(C2OCC3(CO2)COC(c2cccc([N+](=O)[O-])c2)OC3)c1` (stereo not given): the growth inhibition is 10.8%.

In the case of `CSc1nc(Cl)nc2c1nc(SC)n2-c1ccccc1`, the growth inhibition was -15%.

Consider `O=C(C[n+]1csc2ccccc21)c1ccc(-c2ccccc2)cc1`, for which the growth inhibition was 4.85%.

As to `CCOC(=O)c1cc(C)nc2c(Cl)cc(Cl)cc12`, the growth inhibition is 7.95%.

In the case of `Cc1ccc(C(=O)N2CCCCC2)cc1N=NN(C)C`, the growth inhibition is -21.1%.

Take `C=CCOC(=O)C(O)C=C` (stereo not given): the growth inhibition is 11.6%.
